Calls of active or inactive are those of the source. Unless noted, no rule for the calls is given here.
Legend:
[1] = HepG2 liver cancer cell viability effects, profiling panel, resazurin fluorescence, 24 h, PK04 Diversity Set (AID 1172); conditions: higher = more signal; also: test concentration not given here
[2] = basal S. cerevisiae growth modulation, no modifier, primary screen, OD600, strain BY4716, 24 h, basal condition (AID 1173); conditions: OD600, 24 h, higher = more signal, called active from +8 up or from −8 down
[3] = MM1S myeloma cell viability, profiling panel, resazurin fluorescence, basal, 24 h, PK04 Diversity Set (AID 1174); conditions: higher = more signal, called active from +8 up or from −8 down;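 also: MM1S multiple myeloma cell line; test concentration not given here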
[4] = target: Dihydroorotate dehydrogenase (quinone), mitochondrial (Plasmodium falciparum (isolate 3D7)) (UniProt Q08210); experiment: PfDHODH enzyme inhibitors, primary screen, biochemical, C-terminal His tag, absorbance 600 nm (AID 1175); conditions: DCIP absorbance 600 nm, higher = more signal, called active from +8 up or from −8 down;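 also: recombinant parasite enzyme with a five histidine tag at its C terminus; test concentration not given here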
[5] = P. aeruginosa biofilm formation inhibitors, primary screen, strain PAO1, LB-PBS medium, absorbance 600 nm (AID 1176); also: test concentration not given here; conditions: P. aeruginosa PAO1 growth/biofilm, A600, 12 h; higher = more signal
[6] = S. cerevisiae RM11-1a growth modifiers, primary screen, strain RM11-1a, OD600, basal, 24 h (AID 1177); conditions: OD600, 24 h, higher = more signal, called active from +8 up or from −8 down;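 also: cultures grown under basal conditions with no added stressor; test concentration not given here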
[7] = E. coli acrAB mutant growth effects, primary screen, E. coli filamentation inducers, strain DRC39, OD650, 24 h (AID 1178); conditions: higher = more signal, called active from +8 up or from −8 down;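 also: growth measured as culture turbidity by optical density at 650 nm; test concentration not given here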
[8] = E. coli acrAB mutant growth effects, primary screen, E. coli filamentation inducers, strain DRC39, OD650, 48 h (AID 1179);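 also: screen aims at cell division blockers that make cells filament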; conditions: E. coli DRC39 delta-acrAB growth, higher = more signal, called active from +8 up or from −8 down
[9] = RPMI8226 myeloma cell viability, profiling panel, resazurin fluorescence, basal, 24 h, PK04 Diversity Set (AID 1180); conditions: higher = more signal;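 also: RPMI8826 multiple myeloma cell line at 5000 cells per well; test concentration not given here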
[10] = target: E3 ubiquitin-protein ligase XIAP (Homo sapiens) (UniProt P98170); experiment: XIAP binders, primary screen, biophysical, small-molecule microarray, fluorescence 635 nm (AID 1181); conditions: small-molecule microarray binding, higher = more signal;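 also: score merges 667 nm emission and signal to noise over triplicate slides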
Chain of E3 ubiquitin-protein ligase XIAP (Homo sapiens) (P98170 whole entry, looked up): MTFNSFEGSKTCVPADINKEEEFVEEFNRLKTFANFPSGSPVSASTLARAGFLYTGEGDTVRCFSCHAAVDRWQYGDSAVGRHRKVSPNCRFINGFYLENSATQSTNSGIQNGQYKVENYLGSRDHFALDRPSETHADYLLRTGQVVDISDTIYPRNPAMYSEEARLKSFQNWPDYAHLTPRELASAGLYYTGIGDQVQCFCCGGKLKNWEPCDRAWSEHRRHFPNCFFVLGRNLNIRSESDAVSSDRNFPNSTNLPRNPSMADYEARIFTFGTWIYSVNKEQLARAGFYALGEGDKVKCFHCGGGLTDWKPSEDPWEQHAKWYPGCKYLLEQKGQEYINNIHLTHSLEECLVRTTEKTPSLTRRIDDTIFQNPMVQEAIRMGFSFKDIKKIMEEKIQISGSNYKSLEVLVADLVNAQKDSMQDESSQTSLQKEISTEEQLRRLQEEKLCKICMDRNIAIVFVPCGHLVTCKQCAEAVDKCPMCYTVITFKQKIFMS

Chain of Dihydroorotate dehydrogenase (quinone), mitochondrial (Plasmodium falciparum (isolate 3D7)) (Q08210 whole entry, looked up): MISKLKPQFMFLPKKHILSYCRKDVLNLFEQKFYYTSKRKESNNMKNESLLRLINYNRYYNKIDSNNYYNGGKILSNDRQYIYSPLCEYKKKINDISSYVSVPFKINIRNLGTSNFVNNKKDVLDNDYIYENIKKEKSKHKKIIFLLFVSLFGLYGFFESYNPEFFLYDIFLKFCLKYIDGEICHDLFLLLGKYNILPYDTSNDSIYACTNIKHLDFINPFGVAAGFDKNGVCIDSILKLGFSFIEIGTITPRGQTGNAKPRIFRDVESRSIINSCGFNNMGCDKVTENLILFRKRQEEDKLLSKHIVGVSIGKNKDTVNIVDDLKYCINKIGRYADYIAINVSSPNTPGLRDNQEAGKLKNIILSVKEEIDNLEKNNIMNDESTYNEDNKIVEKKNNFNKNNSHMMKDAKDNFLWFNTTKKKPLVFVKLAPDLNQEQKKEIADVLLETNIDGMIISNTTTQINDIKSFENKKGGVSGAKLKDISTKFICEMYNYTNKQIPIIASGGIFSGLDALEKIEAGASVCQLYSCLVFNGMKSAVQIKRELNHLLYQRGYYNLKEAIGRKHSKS

Structure (SMILES) | z-score [1] | z-score [2] | z-score [3] | composite z-score [4] | z-score [5] | z-score [6] | z-score [7] | z-score [8] | z-score [9] | composite z-score [10]
CC(C)CN1CCc2nc(-c3ccccc3)c3c(c2CC1)CO[C@@H](C)C3 | 0.652 | -0.368 (inactive) | 0.389 (inactive) | 0.496 (inactive) | -0.458 (inactive) | -0.284 (inactive) | -0.274 (inactive) | -0.328 (inactive) | 0.711 | -0.0964
CC(=O)OC[C@H]1O[C@H](C#CCCCc2ccccc2)C=C[C@@H]1OC(C)=O | -0.22 | -2.31 (inactive) | -4.16 (inactive) | -0.791 (inactive) | -0.0569 (inactive) | 0.291 (inactive) | 0.387 (inactive) | -0.0416 (inactive) | -2.47 | 0.072
COc1ccc(-c2ccc3c(n2)CCCN3CC(O)CN2CCCc3nc(C)c(C)cc32)cc1 (stereo not given) | -0.671 | -1.75 (inactive) | -0.559 (inactive) | 1.18 (inactive) | 0.274 (inactive) | -0.256 (inactive) | 0.975 (inactive) | 0.65 (inactive) | -0.836 | 1.15
CO[C@H]1O[C@H](CO)[C@@H](OC(=O)Nc2ccc3c(c2)OCO3)[C@H](OC(=O)Nc2ccccc2-c2ccccc2)[C@@H]1OC(=O)Nc1ccccc1-c1ccccc1 | -0.659 | 1.42 (inactive) | -0.443 (inactive) | 0.237 (inactive) | 1.14 (inactive) | 2.33 (inactive) | -0.243 (inactive) | -0.0545 (inactive) | -0.427 | 0.28
CCCC[C@@H]1C[C@H]1[C@@H](NS(=O)(=O)c1cccc2cccnc12)c1ccc(-c2ccccc2)cc1 | -0.279 | 0.444 (inactive) | -0.251 (inactive) | -0.151 (inactive) | 0.411 (inactive) | 0.269 (inactive) | -0.366 (inactive) | -0.166 (inactive) | -0.611 | -0.0559
COC(=O)c1c(CC[C@@H](CO)NC(=O)N[C@H](Cc2ccccc2)Cn2cc(-c3ccccc3N)nn2)oc(C(C)=O)c1C(=O)OC | -0.601 | -1.2 (inactive) | 0.505 (inactive) | -0.433 (inactive) | -0.109 (inactive) | -0.053 (inactive) | 1.18 (inactive) | 0.561 (inactive) | 0.336 | -0.127
COc1ccc([Si](C)(C)[C@@H]2[C@@H](CCO)O[C@]3(C(=O)N(Cc4ccc(NC(C)=O)cc4)c4ccccc43)[C@H]2C)cc1 | -2.52 | 1.6 (inactive) | -5.15 (inactive) | -1.34 (inactive) | -0.094 (inactive) | 3.91 (inactive) | -0.486 (inactive) | -0.937 (inactive) | -5.29 | 0.0291
CC(=O)OC[C@H]1O[C@@H](ON=C[C@@H](C)[C@H](OCc2ccccc2)C(C)C)[C@H](OC(C)=O)[C@@H](OC(C)=O)[C@@H]1OC(C)=O | -1.04 | 0.0426 (inactive) | -2.37 (inactive) | -0.269 (inactive) | 1.01 (inactive) | -0.519 (inactive) | 0.153 (inactive) | 0.722 (inactive) | -0.8 | -0.162
COc1ccc(COC(=O)NN=C2C[C@@H](O)[C@@H](O)[C@@H]3[C@@H]4C(=O)N(c5ccc(F)cc5F)C(=O)[C@@H]4CC[C@@H]23)cc1 | 0.631 | 0.64 (inactive) | 0.527 (inactive) | 0.0922 (inactive) | -0.176 (inactive) | 0.968 (inactive) | 0.583 (inactive) | 0.644 (inactive) | 0.635 | -0.173
C[C@H](c1ccccc1)N1C(=O)[C@H]2[C@@H]3C(=CC[C@H]2C1=O)C(=O)[C@H]1O[C@H]1[C@H]3O | -2.54 | -3.82 (inactive) | -8.01 (active) | -1.74 (inactive) | -0.993 (inactive) | -0.141 (inactive) | 0.144 (inactive) | 0.494 (inactive) | -5.33 | 0.288
C=CCOC(=O)[C@H]1[C@@H]2C(=O)O[C@@H](c3ccccc3)[C@@H](c3ccccc3)N2[C@@H](c2ccc(OCCOC(=O)[C@H]3C[C@H]4C(=O)N[C@@H](Cc5ccccc5)C(=O)N4[C@H]3c3ccc(O)cc3)cc2)[C@]12C(=O)Nc1ccccc12 | 0.696 | 1.32 (inactive) | 1.17 (inactive) | -0.869 (inactive) | 2.64 (inactive) | 1.71 (inactive) | -0.38 (inactive) | 0.124 (inactive) | 1.74 | 0.0015
O=C1C[C@@H](O)[C@@H](O)[C@@H]2[C@@H]3C(=O)N(c4ccc(F)cc4F)C(=O)[C@@H]3CC[C@@H]12 | 0.685 | 0.461 (inactive) | 0.491 (inactive) | 0.374 (inactive) | -0.626 (inactive) | -0.584 (inactive) | -0.385 (inactive) | -0.302 (inactive) | 0.481 | -0.0735
CC(=O)OC[C@H]1O[C@H](CCON=C[C@@H](C)[C@H](OCc2ccccc2)C(C)C)C=C[C@@H]1OC(C)=O | -0.374 | 0.604 (inactive) | -0.81 (inactive) | -0.64 (inactive) | 0.0039 (inactive) | -0.399 (inactive) | -0.983 (inactive) | -2.1 (inactive) | -0.429 | -0.215
CCOC(=O)[C@H](CC(C)C)NC(=O)CCC1CC(OC(=O)NCCc2ccc(F)cc2)CC2(CCCC(COC(=O)NCc3ccccc3)O2)O1 (stereo not given in full) | -0.816 | -0.849 (inactive) | 0.409 (inactive) | -2.24 (inactive) | -0.613 (inactive) | -0.0385 (inactive) | -0.221 (inactive) | -0.565 (inactive) | 0.185 | -0.0333
O=C1C[C@@H](O)[C@@H](O)[C@@H]2[C@@H]3C(=O)N(C4CCCCC4)C(=O)[C@@H]3CC[C@H]12 | 0.513 | 0.44 (inactive) | -0.122 (inactive) | 0.349 (inactive) | -0.319 (inactive) | -0.247 (inactive) | -0.0543 (inactive) | -0.292 (inactive) | 0.288 | -0.0454
CN1C(=O)C2C=CC(C(O)c3ccc(I)cc3)N(NC(=O)OC(C)(C)C)C2C1=O (stereo not given) | -1.11 | 0.9 (inactive) | -0.694 (inactive) | 0.0247 (inactive) | 0.53 (inactive) | 0.983 (inactive) | -0.446 (inactive) | -0.18 (inactive) | -0.639 | 0.308
C#CCCCON=C1C[C@@H](O)[C@@H](O)[C@@H]2[C@@H]3C(=O)N([C@@H](C)c4ccccc4)C(=O)[C@@H]3CC[C@H]12 | -0.331 | -1.27 (inactive) | 0.8 (inactive) | -2.87 (inactive) | -0.389 (inactive) | -1.35 (inactive) | -0.0604 (inactive) | -0.12 (inactive) | 0.357 | 0.0537
CC[C@@H](c1ccccc1)n1c(=O)n2n(c1=O)[C@H]1[C@H](O)[C@@H]3O[C@@H]3C(=NOCC(C)C)[C@H]1CC2 | -0.0871 | 0.747 (inactive) | -0.349 (inactive) | 0.777 (inactive) | -0.413 (inactive) | 0.49 (inactive) | 0.258 (inactive) | -1.31 (inactive) | 0.0402 | -0.0525
C=CCNC(=O)[C@H]1[C@@H]2C(=O)O[C@@H](c3ccccc3)[C@@H](c3ccccc3)N2[C@@H](c2ccc(O)cc2)[C@]12C(=O)N(C(=O)OCCOC)c1ccc(C#CC3=CCCCC3)cc12 | 0.467 | 0.107 (inactive) | -0.61 (inactive) | -0.629 (inactive) | 0.858 (inactive) | 1.01 (inactive) | -0.925 (inactive) | -0.723 (inactive) | -0.205 | 0.22
C[C@@H](c1ccccc1)N1C(=O)[C@H]2[C@H]3[C@H](O)C=CC(=O)[C@@H]3CC[C@H]2C1=O | -0.0507 | -0.697 (inactive) | 0.711 (inactive) | -0.366 (inactive) | -0.319 (inactive) | -0.701 (inactive) | 0.0826 (inactive) | -0.286 (inactive) | 0.982 | 0.126
CCOC(=O)C1=CCC(c2cc3ccccc3[nH]2)NC1 (stereo not given) | -0.309 | -3.2 (inactive) | -0.79 (inactive) | -0.0148 (inactive) | 0.0083 (inactive) | -0.194 (inactive) | -0.303 (inactive) | -0.391 (inactive) | -0.613 | 0.0418
O=C1O[C@@H](c2ccccc2)[C@@H](c2ccccc2)N2[C@@H](c3ccc(OCCO)cc3)[C@]3(C(=O)Nc4ccccc43)[C@@H](C(=O)N3CCN(c4ncccn4)CC3)[C@H]12 | -0.18 | 0.944 (inactive) | -0.271 (inactive) | -2.37 (inactive) | 1.47 (inactive) | 2.78 (inactive) | 0.142 (inactive) | 1.07 (inactive) | 0.652 | -0.227
Cc1cc(C)c(-c2cc([C@H](C)ON=C3[C@H]4CCn5c(=O)n(-c6ccccc6)c(=O)n5[C@H]4[C@H](O)[C@@H]4O[C@H]34)on2)c(C)c1 | -0.991 | -0.752 (inactive) | -1.89 (inactive) | -0.297 (inactive) | -0.242 (inactive) | 0.615 (inactive) | 0.663 (inactive) | 0.421 (inactive) | -2.22 | -0.196
CO[C@H]1COC(=O)[C@H](C)COC(=O)CC=C[C@@H](C)[C@H](OC)COC(=O)CC=C[C@@H]1C | -0.194 | -0.754 (inactive) | -0.152 (inactive) | -0.365 (inactive) | -0.167 (inactive) | -0.192 (inactive) | 0.778 (inactive) | 0.804 (inactive) | 0.129 | -0.0117
COC(=O)CC=C[C@@H](C)[C@@H](C=NO[C@@H](C)c1cc(-c2c(C)cc(C)cc2C)no1)OC | -0.295 | -0.408 (inactive) | -0.656 (inactive) | -2.58 (inactive) | -0.728 (inactive) | -0.357 (inactive) | -0.716 (inactive) | -2.26 (inactive) | 0.197 | -0.124

Reference: PubChem BioAssay
